Assay outcomes: PubChem BioAssay, National Center for Advancing Translational Sciences (NCATS)
Compounds with a hit are over-represented: about 12% of the library has one in this group of screens.
MARV entry inh: blocks Marburg virus binding to or entry into cells; Marburg virus pseudotyped entry inhibition, cell reporter; Potency, µM (highest dose often 37.8 µM), for inactives: top-dose activity change, negative = inhibition, usual class: inhibitors; 1.8% of 300,000 active; AID 540276; calls by dose curve; tested in HEK293 cells; further: potency means the concentration at half of the fitted maximal effect; on the % scale 0 is the no-effect control and ±100 the full control effect
Lassa entry inh: inhibitors of Lassa virus binding or cell entry | 1.2% of 300,000 active | Potency, µM (highest dose often 37.9 µM), without a hit: at the highest dose activity change, negative = inhibition, usual class: inhibitors | Lassa virus pseudotype entry inhibition, cell reporter | AID 540256; calls by dose curve; tested in HEK293 cells; further: potency means the concentration at half of the fitted maximal effect; on the % scale 0 is the no-effect control and ±100 the full control effect; nearly all actives have a fitted effect of over 50% in size
Shiga toxin inh: Shiga toxin inhibition | inhibition, % at 38.7 µM | 9.2% of 290,000 active | Vero cells, Shiga toxin protein synthesis inhibition reporter; in the data active means inhibition mostly above about 28%, no sharp cut-off; inactive means mostly below about 43%; further: 0% is about no effect
Cycloheximide cs: counter-screen for Shiga toxin inhibitors: cycloheximide protein synthesis inhibition | cell reporter, cycloheximide protein synthesis inhibition counterscreen | max response, % | 12% of 300,000 active | AID 2314; in the data active means max response mostly above about 13%, no sharp cut-off; inactive means mostly below about 14%; further: read at 38.3 µM for the half of the compounds with a filed dose; 0% is about no effect
Active calls of the source: *; ? = inconclusive; . = no result given; [ ] = dose if it differs, or a comment.

SMILES	MARV entry inh	Lassa entry inh	Shiga toxin inh	Cycloheximide cs
COc1ccc(NC(=O)c2cc3c(=O)n(C)c4cc(Cl)ccc4c3s2)cc1Cl	.	17.5%[46.1 µM]	.	.
CCOc1ccc(CNC(=O)c2ccco2)cc1	.	.	40.2	20.4*
CSc1ncccc1C(=O)OCc1ccccc1Cl	.	.	59.7	40.9*
Cc1ccc(C(=O)Nc2nnc(SCC(=O)N3CCCc4ccccc43)s2)cc1	?	3.55µM*	49.0*	32.9*
CCCN1CCC(=O)N(C(CSc2ccc(C)cc2)CC(C)C)CC1 (stereo not given)	.	.	77.2*	42.2*
CC(C)c1ccc(/C=N\NC(=O)c2ccc(Cn3cccn3)o2)cc1	-0.1%	?	71.4*	53.6*
COc1cccc(CNC(=O)CCc2nnc3n(CC(C)C)c(=O)c4ccccc4n23)c1	0.6%[46.1 µM]	.	.	.
Cc1nc(CS(=O)(=O)c2ccccc2)cc(Sc2ccc(Cl)cc2)n1	0.4%	-3.9%	55.3*	27.2*
CCOC(=O)N1CCN(C(=O)C2CCC(=O)N(CCc3ccccc3)C2)CC1 (stereo not given)	10.6%	-3.4%	.	.
CC(=O)Nc1cc(NC(C)=O)cc(-c2nc3ccccc3[nH]2)c1	11.2%[46.1 µM]	-1.1%	-2.1	1.6
O=C(Nc1ccc2c(c1)OCCO2)c1ccccc1F	?	?	50.3*	46.7*
COC(=O)c1c(-c2ccc(Cl)cc2)noc1N1CCN(c2ccc(OC)cc2)CC1	.	5.4%[46.1 µM]	.	.
Cc1cccc(N=C2NC(=O)/C(=C/c3cccn3C)S2)c1	.	.	52.2*	26.8*
N#C/C(=C\c1ccc(Sc2ccccc2)o1)c1nc2ccccc2[nH]1	6.1%	?	126.8*	41.5*
COC(=O)CCCC(=O)Nc1c(F)c(F)c(F)c(F)c1F	21.0%	?	-28.1	-2.3
C=C1C(=O)c2sccc2C(c2ccc(OC)c(OC)c2)C1COC(C)=O (stereo not given)	0.891µM*	7.94µM*	.	.
COc1ccccc1-c1nc(CNC(=O)Nc2ccccc2)c(C)o1	.	0.7%[46.1 µM]	.	.
CCc1ccccc1NC(=O)c1cc(-c2cccc(O)c2)on1	.	.	60.7	20.1*
O=C(N[C@@H](Cc1ccccc1)C(=O)NC1CCCCCC1)c1ccco1	3.9%	3.0%	98.3*	52.5*
O=C(NCCCN1CCCC1)c1ccc2c(Cl)c3c(nc2c1)CCCC3	5.62µM*	?	-5.0	4.8
Cc1ccc(N2CC(C(=O)Nc3ccc4c(c3)OCCO4)CC2=O)cc1C (stereo not given)	-18.2%[46.1 µM]	5.4%	52.8*	16.4
Cc1ccc(NS(=O)(=O)c2c(C)nc3sccn3c2=O)c(Cl)c1	6.2%[46.1 µM]	19.9%[46.1 µM]	.	.
Cc1cc(C(=O)Nc2ccccc2)oc1C	?	?	120.9*	38.7*
CCc1ccc2nc(NC(=O)CSCc3c(C)noc3C)sc2c1	-2.0%	6.4%	68.3*	20.6*
CCCCOc1ccc(-c2nnn(CC(=O)NCc3ccco3)n2)cc1	-3.3%	?	68.9*	30.8*
SMILES	MARV entry inh	Lassa entry inh	Shiga toxin inh	Cycloheximide cs
Cc1c(C(=O)c2ccccc2C(=O)O)sc2ccccc12	3.5%[46.1 µM]	3.9%	-7.1	-1.5
CCOC(=O)CN1CC(C)(C)N(CC(=O)OCC)CC1(C)C	20.4%	3.0%	.	.
O=C(CN(C(=O)c1csnn1)c1ccc2c(c1)OCCO2)NCc1ccc(F)cc1	?	-4.2%	39.6	1.0
N=C(N)c1ccc(OCCCCCOc2ccc(C(=N)N)cc2)cc1	?	?	-7.6	-4.6
COc1ccc(C(CNC(=O)C2CCN(S(=O)(=O)c3ccc(F)cc3)CC2)N(C)C)cc1 (stereo not given)	0.2%	-20.2%	1.0	3.4
Cc1ccc(CN2CC(C(=O)N3CCN(c4ccccc4O)CC3)CC2=O)cc1 (stereo not given)	7.0%	11.2µM*	.	.
Cc1cc(C(=O)OCC(=O)Nc2ccccc2)c(C)o1	1.8%[46.1 µM]	2.3%[46.1 µM]	16.4	1.7
COC(=O)CC1OC1[C@H](C)[C@@H](OC)C(C)C (stereo not given in full)	-14.5%[14.2 µM]	?	.	.
CC1Cc2ccccc2N1C(=O)CSc1ncc(-c2ccc(F)cc2)n1C (stereo not given)	?	?	74.9*	61.0*
Cc1ccc(-c2noc(CN(C)C(=O)c3ccoc3C)n2)cc1	-10.5%[46.1 µM]	11.3%[46.1 µM]	88.5*	19.4*
COc1ccc(C(C)=O)cc1COC(=O)c1cccnc1SC	-9.7%[46.1 µM]	13.0%	8.0	1.4
C=CC[n+]1c(/C=C2\C=Cc3cc(C)ccc3N2CC)ccc2ccccc21	4.11µM*	7.3µM*	-11.0	-2.5
CCCS(=O)(=O)N1CCC(C(=O)Oc2ccc(OC)cc2)CC1	7.0%[46.1 µM]	-2.0%[46.1 µM]	-3.2	1.4
CCn1c(=O)n(C2=C(CO)CN(CC3CCCCCCC3)CC2)c2ccccc21	.	.	-7.4	-9.2
O=C(N/N=C/c1ccc(O)cc1)c1csc2c1CCCC2	13.9%	-0.8%	57.1*	46.9*
CCN(CC(=O)NCc1cccs1)S(=O)(=O)c1ccc(F)cc1	22.9%	1.4%	.	.
C#CCNC(=O)/C=C/c1ccc(C)cc1	?	-0.5%	45.8	36.1*
O=C(NCC1CCCO1)c1csc2c1CCCC2 (stereo not given)	18.6%	15.5%	30.9	39.8*
N/C(=N\OS(=O)(=O)c1ccc(Cl)cc1)c1cccnc1	21.0%	0.3%	12.3	1.1
